# A number with no mark means an inactive call.
# Legend:
# Experiment in all cases: log2 ratio of Biotin-Ahx-Ub-VS probe labelling (fragment/DMSO); higher = less target engagement (more negative = stronger competition), active = hit call of the paper (q ≤ 0.05, log2 ratio ≤ -1)
# Conditions in all cases: compound concentration: 200 uM; treatment time: 3 h
# USP19 = target: T1, USP19 (UniProt O94966)
# T1 sequence (whole entry): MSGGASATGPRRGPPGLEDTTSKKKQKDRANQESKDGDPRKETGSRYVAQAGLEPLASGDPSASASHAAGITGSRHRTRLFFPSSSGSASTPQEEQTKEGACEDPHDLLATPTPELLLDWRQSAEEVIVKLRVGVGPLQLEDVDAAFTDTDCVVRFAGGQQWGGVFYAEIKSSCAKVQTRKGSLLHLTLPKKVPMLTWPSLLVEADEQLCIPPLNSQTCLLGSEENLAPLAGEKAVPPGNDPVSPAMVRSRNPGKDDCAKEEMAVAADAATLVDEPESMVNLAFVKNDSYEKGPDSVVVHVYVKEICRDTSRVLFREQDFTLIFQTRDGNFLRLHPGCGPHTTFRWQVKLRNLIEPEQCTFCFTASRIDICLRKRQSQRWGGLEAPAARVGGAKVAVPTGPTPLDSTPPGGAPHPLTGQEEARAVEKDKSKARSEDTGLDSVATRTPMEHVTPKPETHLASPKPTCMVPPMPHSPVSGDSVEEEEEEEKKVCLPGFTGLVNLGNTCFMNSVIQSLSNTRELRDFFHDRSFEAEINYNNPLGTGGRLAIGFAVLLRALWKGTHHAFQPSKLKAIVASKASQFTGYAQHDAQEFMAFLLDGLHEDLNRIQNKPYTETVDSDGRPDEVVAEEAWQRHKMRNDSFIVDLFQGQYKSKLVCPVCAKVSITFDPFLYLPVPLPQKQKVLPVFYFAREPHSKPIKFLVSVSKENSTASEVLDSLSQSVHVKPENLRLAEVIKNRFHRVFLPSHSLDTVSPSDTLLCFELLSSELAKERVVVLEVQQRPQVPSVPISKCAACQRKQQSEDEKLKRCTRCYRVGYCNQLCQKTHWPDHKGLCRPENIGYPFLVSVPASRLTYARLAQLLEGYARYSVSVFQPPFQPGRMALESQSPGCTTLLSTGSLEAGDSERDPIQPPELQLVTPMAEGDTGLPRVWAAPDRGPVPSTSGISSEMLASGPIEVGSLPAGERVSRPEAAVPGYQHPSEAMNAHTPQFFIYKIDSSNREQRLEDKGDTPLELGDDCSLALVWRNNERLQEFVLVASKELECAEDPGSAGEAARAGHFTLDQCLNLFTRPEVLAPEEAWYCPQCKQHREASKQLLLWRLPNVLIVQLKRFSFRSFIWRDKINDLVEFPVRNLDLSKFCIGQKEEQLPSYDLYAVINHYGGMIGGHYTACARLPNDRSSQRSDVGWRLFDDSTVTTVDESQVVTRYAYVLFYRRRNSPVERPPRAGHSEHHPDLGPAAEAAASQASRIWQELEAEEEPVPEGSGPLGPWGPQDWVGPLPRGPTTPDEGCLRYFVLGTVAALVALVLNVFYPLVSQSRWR
# Method in brief: (§1)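 Labelled DUBs from HEK293T lysate were NeutrAvidin-enriched, digested with LysC and trypsin, and run by diaPASEF LC-MS/MS. Before that, each 495 µg sample in Tris/CHAPS/IGEPAL buffer with protease inhibitors was treated in triplicate with fragment at 200 µM or vehicle for 3 h, then with Biotin-Ahx-Ub-VS at 0.5 µM final for 1 h. Values are average log2 ratios of fragment over vehicle by unpaired t-test, based on global-median-normalised Spectronaut label-free quantities from proteins with ≥2 unique peptides.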
# USP22 = target: T2, USP22 (UniProt Q9UPT9)
# T2 sequence (whole entry): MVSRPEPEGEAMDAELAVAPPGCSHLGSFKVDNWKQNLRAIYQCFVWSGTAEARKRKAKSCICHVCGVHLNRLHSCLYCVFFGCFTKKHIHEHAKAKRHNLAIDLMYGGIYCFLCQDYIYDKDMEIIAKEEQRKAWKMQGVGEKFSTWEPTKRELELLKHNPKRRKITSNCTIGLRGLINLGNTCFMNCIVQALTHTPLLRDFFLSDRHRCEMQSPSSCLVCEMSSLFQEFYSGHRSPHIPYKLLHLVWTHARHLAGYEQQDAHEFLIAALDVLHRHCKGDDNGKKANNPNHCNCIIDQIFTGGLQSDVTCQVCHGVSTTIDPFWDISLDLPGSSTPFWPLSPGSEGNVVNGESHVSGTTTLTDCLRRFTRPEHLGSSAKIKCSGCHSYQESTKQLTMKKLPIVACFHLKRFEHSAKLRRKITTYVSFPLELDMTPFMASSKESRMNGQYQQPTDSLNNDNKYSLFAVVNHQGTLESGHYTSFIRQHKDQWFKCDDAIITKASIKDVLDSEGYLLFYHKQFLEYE
# Method in brief: as §1
# USP24 = USP24 (UniProt Q9UPU5)
# Sequence of USP24 (Q9UPU5 whole entry): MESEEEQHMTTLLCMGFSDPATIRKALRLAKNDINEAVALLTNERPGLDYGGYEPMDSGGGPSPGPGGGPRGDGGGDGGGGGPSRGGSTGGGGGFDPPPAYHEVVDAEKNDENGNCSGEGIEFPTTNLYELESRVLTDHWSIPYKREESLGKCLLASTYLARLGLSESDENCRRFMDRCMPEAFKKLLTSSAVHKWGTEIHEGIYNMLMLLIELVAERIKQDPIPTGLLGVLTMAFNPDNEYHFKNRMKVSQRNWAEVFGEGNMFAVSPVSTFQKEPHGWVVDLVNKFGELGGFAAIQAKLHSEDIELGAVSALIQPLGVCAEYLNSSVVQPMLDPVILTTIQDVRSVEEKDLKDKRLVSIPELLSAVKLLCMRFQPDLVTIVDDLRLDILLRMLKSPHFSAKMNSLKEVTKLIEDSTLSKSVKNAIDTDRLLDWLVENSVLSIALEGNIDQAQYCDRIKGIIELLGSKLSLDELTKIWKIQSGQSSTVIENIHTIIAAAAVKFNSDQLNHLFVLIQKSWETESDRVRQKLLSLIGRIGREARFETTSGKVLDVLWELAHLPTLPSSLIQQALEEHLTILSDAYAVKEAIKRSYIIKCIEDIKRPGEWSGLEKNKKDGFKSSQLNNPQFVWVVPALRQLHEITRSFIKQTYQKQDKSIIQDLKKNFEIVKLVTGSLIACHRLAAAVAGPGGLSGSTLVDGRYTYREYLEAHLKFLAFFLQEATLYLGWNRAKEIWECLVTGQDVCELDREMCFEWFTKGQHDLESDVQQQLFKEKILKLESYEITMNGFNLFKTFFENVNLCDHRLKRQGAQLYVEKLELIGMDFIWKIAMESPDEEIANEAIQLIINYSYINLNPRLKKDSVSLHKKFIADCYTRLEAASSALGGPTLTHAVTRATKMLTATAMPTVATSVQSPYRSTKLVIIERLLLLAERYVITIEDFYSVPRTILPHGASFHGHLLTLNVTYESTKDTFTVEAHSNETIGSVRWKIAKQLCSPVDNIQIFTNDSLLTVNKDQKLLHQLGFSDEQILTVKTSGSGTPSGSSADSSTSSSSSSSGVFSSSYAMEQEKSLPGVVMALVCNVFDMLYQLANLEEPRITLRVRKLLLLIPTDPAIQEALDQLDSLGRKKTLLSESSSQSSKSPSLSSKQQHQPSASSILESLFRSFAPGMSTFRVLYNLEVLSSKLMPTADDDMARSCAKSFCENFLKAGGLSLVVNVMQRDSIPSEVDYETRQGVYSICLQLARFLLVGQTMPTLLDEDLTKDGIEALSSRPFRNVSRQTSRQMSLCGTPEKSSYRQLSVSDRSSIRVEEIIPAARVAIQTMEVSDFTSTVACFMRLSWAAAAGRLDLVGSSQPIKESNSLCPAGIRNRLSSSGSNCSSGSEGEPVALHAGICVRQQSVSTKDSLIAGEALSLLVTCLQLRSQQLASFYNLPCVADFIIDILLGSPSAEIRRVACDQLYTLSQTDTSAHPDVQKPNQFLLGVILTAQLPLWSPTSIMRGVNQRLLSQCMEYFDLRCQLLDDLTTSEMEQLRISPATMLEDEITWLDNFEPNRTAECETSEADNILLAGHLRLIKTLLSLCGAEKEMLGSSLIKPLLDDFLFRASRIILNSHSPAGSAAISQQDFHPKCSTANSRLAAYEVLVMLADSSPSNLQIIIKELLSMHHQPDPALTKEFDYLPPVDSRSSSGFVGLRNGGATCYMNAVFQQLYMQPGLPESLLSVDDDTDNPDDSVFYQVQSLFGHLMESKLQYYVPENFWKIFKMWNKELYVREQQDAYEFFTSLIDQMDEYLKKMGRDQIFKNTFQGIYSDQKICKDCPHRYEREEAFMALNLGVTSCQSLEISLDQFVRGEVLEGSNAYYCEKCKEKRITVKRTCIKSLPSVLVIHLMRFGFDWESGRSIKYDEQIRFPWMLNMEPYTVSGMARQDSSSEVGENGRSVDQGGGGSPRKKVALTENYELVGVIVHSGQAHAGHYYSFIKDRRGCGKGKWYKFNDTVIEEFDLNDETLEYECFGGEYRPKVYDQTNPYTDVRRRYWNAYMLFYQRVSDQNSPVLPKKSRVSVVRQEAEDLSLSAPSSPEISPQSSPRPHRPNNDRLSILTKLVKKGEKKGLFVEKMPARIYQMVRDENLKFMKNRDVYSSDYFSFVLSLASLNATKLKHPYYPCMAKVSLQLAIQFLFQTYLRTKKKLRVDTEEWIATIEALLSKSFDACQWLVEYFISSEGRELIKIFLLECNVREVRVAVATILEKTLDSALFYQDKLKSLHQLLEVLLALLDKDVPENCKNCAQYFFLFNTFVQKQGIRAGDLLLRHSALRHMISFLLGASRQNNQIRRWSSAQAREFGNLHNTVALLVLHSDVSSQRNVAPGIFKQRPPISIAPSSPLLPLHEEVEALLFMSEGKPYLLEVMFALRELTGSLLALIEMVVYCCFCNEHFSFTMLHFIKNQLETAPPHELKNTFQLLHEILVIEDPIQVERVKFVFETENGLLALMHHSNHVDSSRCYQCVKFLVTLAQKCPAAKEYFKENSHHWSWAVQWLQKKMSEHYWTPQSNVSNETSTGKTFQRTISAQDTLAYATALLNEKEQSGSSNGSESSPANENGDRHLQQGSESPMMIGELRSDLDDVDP
# Method in brief: as §1
# USP25 = target: T3, USP25 (UniProt Q9UHP3)
# T3 sequence (whole entry): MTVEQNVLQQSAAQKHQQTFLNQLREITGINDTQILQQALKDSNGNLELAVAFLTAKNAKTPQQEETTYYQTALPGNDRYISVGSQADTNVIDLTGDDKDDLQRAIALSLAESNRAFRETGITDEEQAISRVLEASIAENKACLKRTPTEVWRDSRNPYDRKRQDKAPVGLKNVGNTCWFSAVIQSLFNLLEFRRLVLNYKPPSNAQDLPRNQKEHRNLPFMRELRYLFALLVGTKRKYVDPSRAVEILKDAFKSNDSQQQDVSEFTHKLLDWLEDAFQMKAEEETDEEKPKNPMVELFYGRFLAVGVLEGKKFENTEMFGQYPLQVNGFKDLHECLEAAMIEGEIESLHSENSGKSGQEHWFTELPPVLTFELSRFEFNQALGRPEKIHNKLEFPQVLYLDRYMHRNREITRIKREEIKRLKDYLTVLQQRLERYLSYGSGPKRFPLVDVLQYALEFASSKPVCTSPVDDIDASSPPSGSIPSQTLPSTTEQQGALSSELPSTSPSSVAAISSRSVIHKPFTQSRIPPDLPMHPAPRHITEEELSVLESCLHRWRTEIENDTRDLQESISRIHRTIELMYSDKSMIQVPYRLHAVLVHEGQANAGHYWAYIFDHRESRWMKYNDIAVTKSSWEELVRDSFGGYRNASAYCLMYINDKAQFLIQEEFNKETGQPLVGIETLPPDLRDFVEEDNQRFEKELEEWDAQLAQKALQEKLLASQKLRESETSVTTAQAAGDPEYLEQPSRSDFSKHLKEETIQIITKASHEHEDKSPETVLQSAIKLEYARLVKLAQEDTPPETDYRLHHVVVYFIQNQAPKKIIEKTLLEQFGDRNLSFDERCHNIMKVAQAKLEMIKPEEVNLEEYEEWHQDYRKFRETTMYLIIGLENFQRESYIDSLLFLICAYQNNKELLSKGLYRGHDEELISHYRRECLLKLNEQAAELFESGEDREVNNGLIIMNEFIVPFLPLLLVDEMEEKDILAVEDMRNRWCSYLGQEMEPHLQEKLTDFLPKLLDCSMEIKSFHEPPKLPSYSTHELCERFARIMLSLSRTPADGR
# Method in brief: as §1
# USP28 = target: T4, USP28 (UniProt Q96RU2)
# T4 sequence (whole entry): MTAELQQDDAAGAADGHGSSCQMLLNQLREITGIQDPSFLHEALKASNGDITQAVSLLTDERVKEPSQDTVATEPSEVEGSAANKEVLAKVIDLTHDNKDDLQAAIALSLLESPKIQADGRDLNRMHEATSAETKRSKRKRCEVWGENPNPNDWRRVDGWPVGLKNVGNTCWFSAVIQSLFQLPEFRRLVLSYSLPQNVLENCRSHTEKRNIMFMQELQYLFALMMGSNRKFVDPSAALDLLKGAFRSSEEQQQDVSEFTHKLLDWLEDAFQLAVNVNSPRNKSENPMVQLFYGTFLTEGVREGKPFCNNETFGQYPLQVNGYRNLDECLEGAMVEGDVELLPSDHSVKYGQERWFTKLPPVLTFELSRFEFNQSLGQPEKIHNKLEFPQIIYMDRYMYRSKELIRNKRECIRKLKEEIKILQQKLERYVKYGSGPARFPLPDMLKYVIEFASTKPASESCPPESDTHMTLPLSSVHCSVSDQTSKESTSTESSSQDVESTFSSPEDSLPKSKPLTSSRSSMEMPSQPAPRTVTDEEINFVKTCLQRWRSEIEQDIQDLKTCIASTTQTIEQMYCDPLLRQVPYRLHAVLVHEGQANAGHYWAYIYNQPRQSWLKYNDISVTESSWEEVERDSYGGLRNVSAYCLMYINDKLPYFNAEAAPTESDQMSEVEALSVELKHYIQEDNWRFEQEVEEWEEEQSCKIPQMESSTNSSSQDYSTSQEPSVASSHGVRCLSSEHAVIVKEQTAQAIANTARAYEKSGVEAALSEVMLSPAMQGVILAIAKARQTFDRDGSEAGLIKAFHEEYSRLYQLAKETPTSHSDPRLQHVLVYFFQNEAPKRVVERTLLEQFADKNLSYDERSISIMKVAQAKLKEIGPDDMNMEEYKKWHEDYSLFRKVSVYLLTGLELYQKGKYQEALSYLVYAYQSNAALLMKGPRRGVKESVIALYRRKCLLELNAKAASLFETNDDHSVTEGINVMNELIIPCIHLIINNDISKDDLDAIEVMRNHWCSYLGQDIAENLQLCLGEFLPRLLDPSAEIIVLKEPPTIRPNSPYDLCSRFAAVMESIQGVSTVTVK
# Method in brief: as §1
structure (smiles),measurement,setting,value
O=C(CCl)N1CCOC(c2cccc(F)c2)C1 (stereo not given),log2 ratio of Biotin-Ahx-Ub-VS probe labelling,USP19,-0.335
same,log2 ratio of Biotin-Ahx-Ub-VS probe labelling,USP22,-0.24
same,log2 ratio of Biotin-Ahx-Ub-VS probe labelling,USP24,-1.13 (active)
same,log2 ratio of Biotin-Ahx-Ub-VS probe labelling,USP25,-0.541
same,log2 ratio of Biotin-Ahx-Ub-VS probe labelling,USP28,-0.953

# — the supplement of paper PMC11732987, “Enantioselective OTUD7B fragment discovery through chemoproteomics screening and high-throughput optimisation” (Communications Chemistry, 2025)
